# Results as given in PubChem BioAssay (NCATS).
# “And” between values parts separate entries of the source, which are not always exact repeats. Equal values may be shown once. Records with an inconclusive call do not appear. Where a call stands in place of a potency, no number is given. The source made the active and inactive calls. Unless noted, calls follow the shape of the dose curve; as a rule, active = well fitted curve in the direction sought with a large enough effect; inconclusive = small, poorly fitted or top-dose-only effect, or another doubt; inactive = no such curve, though single readings can be large; an effect the other way counts as inactive or inconclusive.
# Columns and labels:
# [1] = Identifying Small Molecule Inhibitors of Pancreatic Cancer Stem Cells (A2780, Spheroid) (AID 1259357); details: Potency: A2780 spheroid viability;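 also: compound exposure lasted 48 h before the ATP luminescence read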; also: potency is read from the fitted curve at half-maximal effect
# Summary of the method: (§1)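 Spheroids grown 14 days in stem cell media on hydrogel-coated nonadherent plates; 2D lines seeded directly. Compounds added after 4 h attachment, 48 h at 37C, 5% CO2; CellTiter-Glo luminescence normalized to DMSO (no inhibition) and no-cell wells (full inhibition).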
# [2] = Identifying Small Molecule Inhibitors of Pancreatic Cancer Stem Cells (SN12C, Adherent) (AID 1259358);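 also: cell survival measured after 48 h of compound exposure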; also: potency is read from the fitted curve at half-maximal effect
# Summary of the method: (§2)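 Cytotoxicity read by CellTiter-Glo luminescence after 48 h compound exposure at 37C; percent activity scaled between DMSO-treated cells and cell-free wells. Spheroid formats used cells pre-formed 14 days in stem cell media on hydrogel.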
# [3] = Identifying Small Molecule Inhibitors of Pancreatic Cancer Stem Cells (SN12C, Spheroid) (AID 1259360); details: Potency: SN12C spheroid viability; also: potency is read from the fitted curve at half-maximal effect
# Summary of the method: as §1
# [4] = Identifying Small Molecule Inhibitors of Pancreatic Cancer Stem Cells (Panc1, Adherent) (AID 1259362); details: Potency: viability;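 also: compound exposure lasted 48 h before the viability read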
# Summary of the method: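 Viability is scored by CellTiter-Glo luminescence 48 h after dosing, expressed as percent activity against vehicle and no-cell references. Spheroid formats rely on cells cultured 14 days in stem cell media beforehand.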
# [5] = P-glycoprotein substrates identified in KB-3-1 adenocarcinoma cell line, qHTS therapeutic library screen (AID 1346986); also: nearly all actives have a fitted effect of over 60% in size;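 also: potency is read from the fitted curve at half-maximal effect; potency is for cytotoxicity meaning loss of cell viability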
# Summary of the method: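 Dose-response cytotoxicity, KB-3-1 vs P-gp-high KB-8-5-11, no colchicine in assay medium. Read: CellTiter-Glo at 72 h.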
# [6] = P-glycoprotein substrates identified in KB-8-5-11 adenocarcinoma cell line, qHTS therapeutic library screen (AID 1346987); also: nearly all actives have a fitted effect of over 65% in size; also: potency is read from the fitted curve at half-maximal effect
# Summary of the method: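 Human cervical adenocarcinoma KB-8-5-11 cells, selected in colchicine to over-express P-gp and assayed without it, were exposed for 72 h to titrated compounds. An ATP-based luminescent viability signal gave AC50.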
# [7] = NS1 protein of Zika virus - qHTS assay to identify small molecule inhibitors in human HEK 293 cells (AID 1347053); also: nearly all actives have a fitted effect of over 55% in size; also: potency is read from the fitted curve at half-maximal effect
# Summary of the method: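 Read-out is a two-antibody TR-FRET for ZIKV NS1, normalized between uninfected cells and infected cells. Compound added 1 h before MR766 infection at MOI 0.5; human HEK 293 cells incubated 24 h, 37 C.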
# [8] = qHTS of pediatric cancer cell lines to identify multiple opportunities for drug repurposing: Primary screen for TC32 cells (AID 1347089); also: nearly all actives have a fitted effect of over 60% in size; also: potency is read from the fitted curve at half-maximal effect
# Summary of the method: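 qHTS, TC32, 48 h drug treatment, CellTiter-Glo luminescence as a proxy for metabolically active cells; primary top concentration 46 µM (MIPE 11-pt, NPC 8-pt); confirmatory 11-pt.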
# [9] = qHTS of pediatric cancer cell lines to identify multiple opportunities for drug repurposing: Primary screen for DAOY cells (AID 1347090); also: nearly all actives have a fitted effect of over 55% in size; also: potency is read from the fitted curve at half-maximal effect
# Summary of the method: (§3)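 Cell viability, CellTiter-Glo luminescence; 500-1,000 cells/well, 8- or 11-point titration, 48 h compound exposure at 37 degrees C, 5% CO2. Controls: DMSO neutral, bortezomib 2.3 µM final as positive.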
# [10] = qHTS of pediatric cancer cell lines to identify multiple opportunities for drug repurposing: Primary screen for SJ-GBM2 cells (AID 1347091); also: potency is read from the fitted curve at half-maximal effect
# Summary of the method: as §3
# [11] = qHTS of pediatric cancer cell lines to identify multiple opportunities for drug repurposing: Primary screen for A673 cells (AID 1347092); also: nearly all actives have a fitted effect of over 45% in size; also: potency is read from the fitted curve at half-maximal effect
# Summary of the method: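 Luminescence from CellTiter-Glo, taken after 15 min at room temperature, served as the proxy for metabolically active cells following 48 h treatment. Both potency and efficacy were taken from curves fitted to the titration data.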
# [12] = Identifying Small Molecule Inhibitors of Pancreatic Cancer Stem Cells (Panc1, Spheroid) (AID 1259359);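 also: potency is read from the fitted curve at half-maximal effect; compound exposure lasted 48 h before reading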
# Summary of the method: as §1
# [13] = Natriuretic polypeptide receptor (hNpr1) antagonism - Pilot counterscreen GloSensor control cell line (AID 1347045; calls by dose curve; also: series mostly up to about 38 µM)
# Summary of the method: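 The SNP-driven cGMP luminescence signal (50 uM, 20 min, room temperature) was measured in GloSensor HEK293 control cells. Compounds were tested as a LOPAC titration series and preincubated for 30-50 min.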
# [14] = target: Atrial natriuretic peptide receptor 2 (Homo sapiens) (UniProt P20594); experiment: Natriuretic polypeptide receptor (hNpr2) antagonism - Pilot subtype selectivity assay (AID 1347050; calls by dose curve)
# Summary of the method: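 Antagonist mode: compounds (LOPAC1280, seven 1:5 dilutions) added 30 min before 1 nM hNppC stimulation of hNpr2-HEK293 cGMP-sensor cells; luminescence read before and 20 min after agonist at ambient temperature.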
# [15] = target: T1, Tyrosine-protein phosphatase non-receptor type substrate 1 (Homo sapiens) + Leukocyte surface antigen CD47 (Homo sapiens) (UniProt P78324+Q08722); experiment: CD47-SIRPalpha protein protein interaction - LANCE assay qHTS validation (AID 1347057; active = well fitted curve in the direction sought with a large enough effect in the signal ratio, with a control signal flat, not every such curve was filed as active; the % refers to the signal ratio; also: series mostly up to about 38 µM)
# Summary of the method: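 Inhibition of soluble CD47/SIRPalpha ectodomain association by titrated compounds, measured as 665/615 nm time-resolved FRET ratio after sequential 30 min room-temperature incubations.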
# [16] = target: T1, Tyrosine-protein phosphatase non-receptor type substrate 1 (Homo sapiens) + Leukocyte surface antigen CD47 (Homo sapiens); experiment: CD47-SIRPalpha protein protein interaction - Alpha assay qHTS validation (AID 1347059);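 also: bead proximity luminescence from CD47 binding SIRPalpha after compound preincubation with SIRPalpha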
# Summary of the method: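 AlphaScreen signal between CD47-His (12.5 nM) and biotin-SIRPalpha (25 nM) soluble extracellular domains, bead-captured via Ni-NTA and streptavidin. Compounds, in 7-point titrations, met SIRPalpha 30 min before CD47; PBS pH 7.4 with 0.05% IGEPAL.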
# [17] = target: Parathyroid hormone/parathyroid hormone-related peptide receptor (Homo sapiens) (UniProt Q03431); experiment: qHTS for PTHR1 Agonists: Optimization Screen against the NCGC LOPAC library (AID 1347079);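 also: GloSensor cAMP luminescence in HEK-293 GP2 cells expressing human PTHR1 with IBMX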
# Summary of the method: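 Signal increase flags agonism. GP2 cells, derived from HEK-293, express human PTHR1 and a GloSensor cAMP construct.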
# [18] = Identifying Small Molecule Inhibitors of Pancreatic Cancer Stem Cells (A278, Adherent) (AID 1259361); also: nearly all actives have a fitted effect of over 35% in size
# Summary of the method: as §2
# T1 sequence (P78324 whole entry, looked up, the tested form may be a part): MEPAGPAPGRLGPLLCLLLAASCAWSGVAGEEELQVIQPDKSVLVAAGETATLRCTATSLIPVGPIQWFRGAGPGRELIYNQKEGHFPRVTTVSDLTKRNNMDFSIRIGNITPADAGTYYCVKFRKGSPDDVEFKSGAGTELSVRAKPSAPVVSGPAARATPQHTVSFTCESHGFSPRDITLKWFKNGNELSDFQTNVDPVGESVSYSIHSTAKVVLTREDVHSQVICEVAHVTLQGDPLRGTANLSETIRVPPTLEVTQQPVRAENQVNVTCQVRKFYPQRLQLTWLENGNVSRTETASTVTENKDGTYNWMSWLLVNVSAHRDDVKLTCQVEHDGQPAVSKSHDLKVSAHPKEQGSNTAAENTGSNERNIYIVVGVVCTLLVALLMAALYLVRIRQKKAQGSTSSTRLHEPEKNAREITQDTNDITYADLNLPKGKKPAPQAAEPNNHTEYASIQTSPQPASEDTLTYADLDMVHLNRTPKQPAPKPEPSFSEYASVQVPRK
# T1 sequence (Q08722 whole entry, looked up, the tested form may be a part): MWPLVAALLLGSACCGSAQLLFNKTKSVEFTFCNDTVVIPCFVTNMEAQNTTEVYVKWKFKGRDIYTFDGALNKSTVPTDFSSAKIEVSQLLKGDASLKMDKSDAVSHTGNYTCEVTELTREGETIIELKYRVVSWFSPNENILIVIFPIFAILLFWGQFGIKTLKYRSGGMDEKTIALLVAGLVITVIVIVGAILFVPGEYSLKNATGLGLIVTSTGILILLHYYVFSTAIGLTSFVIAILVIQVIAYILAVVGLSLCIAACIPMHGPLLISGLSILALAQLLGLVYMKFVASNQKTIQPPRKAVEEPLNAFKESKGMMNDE
# Atrial natriuretic peptide receptor 2 (Homo sapiens), sequence (P20594 whole entry, looked up): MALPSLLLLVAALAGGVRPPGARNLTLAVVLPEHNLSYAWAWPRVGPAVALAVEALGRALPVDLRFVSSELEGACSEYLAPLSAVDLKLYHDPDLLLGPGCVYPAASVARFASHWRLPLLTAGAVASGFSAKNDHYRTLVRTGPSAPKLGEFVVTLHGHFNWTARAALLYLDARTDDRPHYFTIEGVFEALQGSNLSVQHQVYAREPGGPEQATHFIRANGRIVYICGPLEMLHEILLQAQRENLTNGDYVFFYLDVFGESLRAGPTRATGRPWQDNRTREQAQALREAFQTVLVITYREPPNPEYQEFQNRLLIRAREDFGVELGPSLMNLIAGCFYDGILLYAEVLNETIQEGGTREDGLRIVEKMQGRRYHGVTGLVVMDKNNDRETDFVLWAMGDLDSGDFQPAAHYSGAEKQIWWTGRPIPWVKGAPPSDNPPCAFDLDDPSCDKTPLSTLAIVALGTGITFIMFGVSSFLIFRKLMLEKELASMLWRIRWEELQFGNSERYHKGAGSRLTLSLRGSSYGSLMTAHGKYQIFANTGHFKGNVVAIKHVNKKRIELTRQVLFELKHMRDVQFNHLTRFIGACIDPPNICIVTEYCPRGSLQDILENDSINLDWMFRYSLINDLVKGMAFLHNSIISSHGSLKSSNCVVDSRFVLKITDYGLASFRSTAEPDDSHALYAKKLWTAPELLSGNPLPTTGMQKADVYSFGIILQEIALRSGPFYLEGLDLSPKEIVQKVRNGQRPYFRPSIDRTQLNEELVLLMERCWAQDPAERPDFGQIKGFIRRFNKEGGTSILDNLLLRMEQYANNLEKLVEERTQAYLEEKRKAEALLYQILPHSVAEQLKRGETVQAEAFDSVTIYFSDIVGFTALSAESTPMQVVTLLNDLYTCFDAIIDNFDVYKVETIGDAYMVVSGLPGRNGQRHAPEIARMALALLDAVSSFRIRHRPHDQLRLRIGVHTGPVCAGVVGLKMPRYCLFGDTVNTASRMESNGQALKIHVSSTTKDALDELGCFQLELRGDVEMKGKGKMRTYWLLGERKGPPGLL
# Parathyroid hormone/parathyroid hormone-related peptide receptor (Homo sapiens), sequence (Q03431 whole entry, looked up): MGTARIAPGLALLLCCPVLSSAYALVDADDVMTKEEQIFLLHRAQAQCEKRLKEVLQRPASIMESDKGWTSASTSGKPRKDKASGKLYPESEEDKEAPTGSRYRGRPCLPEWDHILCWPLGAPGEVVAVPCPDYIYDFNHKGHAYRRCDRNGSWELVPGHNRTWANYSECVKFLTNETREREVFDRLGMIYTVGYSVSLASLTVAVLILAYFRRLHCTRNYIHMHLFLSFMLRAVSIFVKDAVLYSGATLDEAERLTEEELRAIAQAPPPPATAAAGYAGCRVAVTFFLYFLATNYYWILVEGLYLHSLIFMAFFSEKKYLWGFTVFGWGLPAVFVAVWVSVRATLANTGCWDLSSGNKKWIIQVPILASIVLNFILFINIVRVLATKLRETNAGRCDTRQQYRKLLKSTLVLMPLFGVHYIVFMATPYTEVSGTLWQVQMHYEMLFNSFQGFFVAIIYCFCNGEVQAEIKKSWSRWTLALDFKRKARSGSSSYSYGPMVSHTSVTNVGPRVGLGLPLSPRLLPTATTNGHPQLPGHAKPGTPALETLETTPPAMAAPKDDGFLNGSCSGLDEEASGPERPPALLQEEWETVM
structure (smiles),measurement,setting,value
O=C1CCCC2=C1C(c1[nH]ncc1Cl)N=C(Nc1nc3ccccc3o1)N2 (stereo unspecified),Potency,[1],inactive
same,Potency,[2],inactive
same,Potency,[3],inactive
same,Potency,[4],inactive
same,Potency,[5],inactive
same,Potency,[6],inactive
same,Potency,[7],inactive
same,Potency,[8],inactive
same,Potency,[9],inactive
same,Potency,[10],inactive
same,Potency,[11],inactive
Cc1cccc(-c2[nH]c(C(C)(C)C)nc2-c2ccc3nccnc3c2)n1,Potency,[2],inactive
same,Potency,[12],8.33 µM (active)
same,Potency,[3],inactive
same,Potency,[4],inactive
same,Potency,[5],3.26 µM (active)
same,Potency,[6],8.2 µM (active)
same,outcome,[13],inactive
same,Potency,[14],inactive
same,Potency,[7],inactive
same,outcome,[15],inactive
same,outcome,[16],inactive
same,outcome,[17],inactive
same,Potency,[10],8.33 µM (active)
same,Potency,[11],14.8 µM (active)
COc1ccc(COc2cc3oc(=O)c4cc(C(C)O)ccc4c3cc2OC)cc1 (stereo unspecified),Potency,[1],inactive
same,Potency,[2],inactive
same,Potency,[3],inactive
same,Potency,[6],8.33 µM (active) and 3.66 µM (active)
same,Potency,[7],inactive
same,Potency,[8],inactive
same,Potency,[10],10.5 µM (active)
Cc1n[nH]c(C)c1Cc1sc2c(c1C(=O)N1C[C@H](O)CO1)c(=O)n(C)c(=O)n2CC(C)C,Potency,[1],inactive
same,Potency,[2],inactive
same,Potency,[3],inactive
same,Potency,[5],inactive
same,Potency,[6],inactive
same,Potency,[7],inactive
same,Potency,[9],inactive
same,Potency,[10],inactive
O=C(O)c1ccc(-c2c[nH]c3ccc(-c4ccccc4)cc23)cc1C1CCCC1,Potency,[1],inactive
same,Potency,[2],inactive
same,Potency,[3],inactive
same,Potency,[4],inactive
Cc1csc(NC(=O)c2sc3nc4c(c(C(F)(F)F)c3c2N)CCC4)n1,Potency,[1],inactive
same,Potency,[2],inactive
same,Potency,[3],inactive
same,IC50 (viability decrease),[18],inactive
same,Potency,[4],inactive
same,Potency,[6],inactive
same,Potency,[7],inactive
same,Potency,[9],23.5 µM (active)
same,Potency,[10],inactive
same,Potency,[11],1.18 µM (active)
S=C(NCc1ccc2c(c1)OCO2)N1CCN(c2ncnc3c2oc2ccccc23)CC1,Potency,[1],16.6 µM (active)
same,Potency,[2],13.2 µM (active)
same,Potency,[12],7.43 µM (active)
same,Potency,[3],14.8 µM (active)
same,IC50 (viability decrease),[18],4.18 µM (active)
same,Potency,[8],inactive
same,Potency,[9],2.15 µM (active)
same,Potency,[10],inactive
O=C(C1CC1)N1CC[C@@H](Cn2c(-c3ccc(-c4ccc5occc5c4)cc3)nc3cnccc32)C1,Potency,[1],0.469 µM (active)
same,Potency,[2],inactive
same,Potency,[6],inactive
same,Potency,[8],inactive
same,Potency,[9],inactive
same,Potency,[10],8.33 µM (active)
CCCS(=O)(=O)Nc1ccc(F)c(C(=O)c2c[nH]c3ncc(Cl)cc23)c1F,Potency,[1],inactive
same,Potency,[7],inactive
same,Potency,[8],inactive
same,Potency,[10],10.5 µM (active)
same,Potency,[11],18.7 µM (active)
CCC(=O)N[C@H]1CC[C@H](C(=O)N(C)c2ccc(-c3nc4ccccc4o3)cc2)C1,Potency,[1],14.8 µM (active)
same,Potency,[12],3.72 µM (active)
same,Potency,[3],18.7 µM (active)
same,Potency,[7],inactive
same,Potency,[8],inactive
same,Potency,[9],5.9 µM (active)
Oc1cccc(-c2nc(N3CCOCC3)c3oc4ncccc4c3n2)c1,Potency,[1],0.833 µM (active)
same,Potency,[2],0.0743 µM (active)
same,IC50 (viability decrease),[18],0.105 µM (active)
same,Potency,[5],0.58 µM (active)
same,Potency,[6],108 nM (active) and 517 nM (active)
same,Potency,[7],2.7 µM (active)
same,Potency,[8],0.758 µM (active)
same,Potency,[9],2.15 µM (active)
same,Potency,[10],0.0855 µM (active)
same,Potency,[11],2.15 µM (active)
CNC(=O)c1ccc(N2C(=S)N(c3ccc(C#N)c(C(F)(F)F)c3)C(=O)C2(C)C)cc1F,Potency,[1],0.166 µM (active)
same,Potency,[2],inactive
same,IC50 (viability decrease),[18],23.5 µM (active)
same,Potency,[4],inactive
same,Potency,[6],inactive
same,Potency,[7],inactive
same,Potency,[8],inactive
same,Potency,[9],inactive
same,Potency,[11],inactive
CCCCCCCc1ccc(CCc2cccc(O)c2C(=O)O)cc1,Potency,[1],inactive
same,Potency,[2],inactive
same,Potency,[4],inactive
same,Potency,[8],inactive
same,Potency,[10],23.5 µM (active)
Nc1cccc(S(=O)(=O)N2CCCN(S(=O)(=O)c3ccc4c(c3)OCCO4)CC2)c1,Potency,[2],inactive
same,Potency,[12],5.26 µM (active)
same,Potency,[3],inactive
same,IC50 (viability decrease),[18],inactive
same,Potency,[4],inactive
same,Potency,[8],inactive
same,Potency,[9],inactive
same,Potency,[11],inactive
O=c1ncn2nc(Sc3ccc(F)cc3F)ccc2c1-c1c(Cl)cccc1Cl,Potency,[1],14.8 µM (active)
same,Potency,[2],inactive
same,Potency,[6],inactive
same,Potency,[7],inactive
CS(=O)(=O)c1cccc(CNc2nc(Nc3ccc4c(c3)CCC(=O)N4)ncc2C(F)(F)F)c1,Potency,[2],inactive
same,Potency,[3],inactive
same,IC50 (viability decrease),[18],3.72 µM (active)
same,Potency,[6],inactive
same,Potency,[7],inactive
same,outcome,[15],inactive
same,outcome,[16],inactive
same,Potency,[10],10.5 µM (active)
same,Potency,[11],14.8 µM (active)
NC(=O)c1ccc(-c2nc(-c3ccc4c(c3)OCO4)c(-c3ccccn3)[nH]2)cc1,Potency,[2],inactive
same,Potency,[3],inactive
same,IC50 (viability decrease),[18],inactive
same,Potency,[4],inactive
same,Potency,[5],inactive
same,Potency,[6],inactive
same,Potency,[7],inactive
same,Potency,[9],inactive
same,Potency,[10],inactive
same,Potency,[11],inactive
CCCc1nn(C)c2c(=O)[nH]c(-c3cc(S(=O)(=O)N4CCN(C)CC4)ccc3OCC)nc12,Potency,[2],inactive
same,Potency,[3],inactive
same,IC50 (viability decrease),[18],inactive
same,Potency,[5],inactive
same,Potency,[6],13.2 µM (active)
same,Potency,[7],inactive
same,outcome,[15],inactive
same,outcome,[16],inactive
same,Potency,[9],inactive
same,Potency,[10],inactive
C#Cc1cccc(Nc2ncnc3cc(OCCOC)c(OCCOC)cc23)c1,Potency,[2],8.33 µM (active)
same,Potency,[3],16.6 µM (active)
same,IC50 (viability decrease),[18],7.43 µM (active)
same,Potency,[4],inactive
same,Potency,[7],inactive
O=C1[C@H](Cc2ccc(O)cc2)N2C(=O)CCN(C(=O)NCc3ccccc3)[C@H]2CN1Cc1cccc2ccccc12,Potency,[2],16.6 µM (active)
same,Potency,[3],20.9 µM (active)
same,IC50 (viability decrease),[18],1.05 µM (active)
same,Potency,[7],9.35 µM (active)
same,Potency,[8],11.7 µM (active)
same,Potency,[9],14.8 µM (active)
same,Potency,[10],10.5 µM (active)
